Assay results as given in the OligoGym collection.

Biological target: ZNF135
Assay: pooled miR-30 sensor sort-seq; sequence = guide strand
Conditions: shRNA
Note: reference of the scale not given here.

| Sequence | sensor-assay potency score (higher = more potent) |
| --- | --- |
| TAACATAGCACTAATGGGCGTT | 0.0821 |
| TCAAACGTCACTTGCTCCGGGT | -0.579 |
| TCTCATTTCTGGAACACTCTGC | 0.253 |
| TTTCTCATGTGTATGATTGGGT | 0.467 |
| TTAGAACTGACAGTTTGACTTT | -0.0207 |

Biological target: ZNF146
Assay: as above
Conditions: shRNA

| Sequence | sensor-assay potency score (higher = more potent) |
| --- | --- |
| TTTATCACCTGAATGAATCCTC | 0.519 |
| TTCCACAAACATTGCATTCGTA | 0.428 |
| TTTATGAGGTACTTCTTCTGGC | 0.438 |
| TTAAAGTTAACCTCATTCGTGG | 0.427 |
| TTACATTCGAAAAGCTTCTCGC | -0.0579 |
| TTTCTAATGAAAGCTTTCCCAC | -1.05 |
| ATGTTTAATGACATACTGCTTT | -0.84 |
| TTAACCTCATTCGTGGTGCTTT | -0.543 |
| TTGGATTTGCCACTGAAGGTTT | -0.469 |
| TCCACAAACATTGCATTCGTAA | -1.11 |
| TTTTATGAGGTACTTCTTCTGG | -0.457 |
| TTGAGAACTGAGAGAAAGCTTT | -0.35 |

Biological target: ZNF160
Assay: as above
Conditions: shRNA

| Sequence | sensor-assay potency score (higher = more potent) |
| --- | --- |
| TCTATGTCTCTTCTGTCGCGTT | -0.213 |
| TGAATTTTGAGTGAAAACCTTG | -0.306 |
| TAAACAACAGGTATTGCTCTTT | 0.3 |
| TTACCTATTACTCTCCTCCCAC | -0.496 |
| TAGGCTTGAACGAACACTGAAG | -0.806 |
| TTCTATGTCTCTTCTGTCGCGT | 0.15 |
| TTTTGAGTGAAGCTCTTGCCAC | -0.929 |
| TATGTTTACATGATGTCTCTTG | 0.273 |
| TTTCTTGCTATTTTCACACAGC | -0.0844 |
| TTGATCTCTTTTACCTTCTTTC | -0.844 |
| TTCTGTACTGCTCTTCTCTTTT | -0.536 |
| TGTCTTTCCAACACCACTGTGT | 0.215 |

Biological target: ZNF169
Assay: as above
Conditions: shRNA

| Sequence | sensor-assay potency score (higher = more potent) |
| --- | --- |
| TTTCACTAGAGCATCTTGGAGC | -0.176 |
| TTTCTTAATGAGCTGTCGGGGC | -0.62 |
| TATTGTCTGAGGAGCTGCGAGC | -1.19 |
| TAGAGCATCTTGGAGCTTCTAG | -0.619 |
| TAGAAGGAGGGCTATCTTCTGG | -0.694 |
| TTGATAAGGTCTGATCTCTGGC | 0.151 |
| ATATTGTCTGAGGAGCTGCGAG | -1.34 |
| TTCAACATTGTGTCTGACCCCC | 0.288 |
| TAGCGCATATTGTCTGAGGAGC | -1.15 |
| TTTTTCACTAGAGCATCTTGGA | 0.14 |
| TTCGTCGCCTTGCTCCAGCTGT | -0.551 |
